CBX7 inh – blocks human CBX7 binding to H3K27me3 peptide | AlphaScreen His6-CBX7 / biotin-H3K27me3 peptide binding; stronger effect = lower value | normalised signal (fraction of DMSO) (test concentration not listed) | actives 1.1% (n = 66,000) | O95931; in the data active means normalised signal below about 0.5
Target sequence (O95931 whole entry, looked up): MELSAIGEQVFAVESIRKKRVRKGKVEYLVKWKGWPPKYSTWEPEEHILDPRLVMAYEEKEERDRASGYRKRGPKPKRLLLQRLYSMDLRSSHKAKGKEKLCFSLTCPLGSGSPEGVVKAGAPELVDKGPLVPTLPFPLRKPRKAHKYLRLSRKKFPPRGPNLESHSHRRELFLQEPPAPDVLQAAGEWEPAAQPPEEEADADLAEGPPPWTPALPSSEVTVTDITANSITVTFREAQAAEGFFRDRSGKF
Numbers stand for hits; n = inactive. This excerpt belongs to a sample that is enriched for hits.

SMILES | CBX7 inh
COc1ccc(CCNC(=O)C2CCCN(Cc3nc(-c4ccc(Cl)cc4)oc3C)C2)cc1OC (stereo unspecified) | n
CCc1ccc(NC(=O)CCc2c(C)nc3c(-c4ccccc4)c(C)nn3c2C)cc1 | n
c1cc2nncn2nc1N1CCCCC1 | n
CCCCN(CC)S(=O)(=O)c1ccc(C(=O)Nc2nnc(C)o2)cc1 | 0.0241
CC(=O)Nc1ccccc1-c1nc2ccc(C(=O)NCCCN3CC(C)CC(C)C3)cc2[nH]c1=O (stereo unspecified) | n
c1csc(-c2nc3ccccn3c2Nc2ccc3c(c2)OCCO3)c1 | n
CCc1ccc2oc(-c3ccc(NC(=O)c4ccccc4)cc3)nc2c1 | n
COc1ccc(-c2[nH]ncc2Oc2ccc(C(=O)O)cc2)c(O)c1 | n
COc1ccc(-n2ccnc2SCC(=O)Nc2cc(C)cc(C)c2)cc1 | n
CCCc1cc(-c2[nH]ncc2-c2ccc3c(c2)OCCCO3)c(O)cc1OC | 0.466
Cc1c(Cl)cccc1NC(=O)Cn1c(C(F)(F)F)nc2ccccc21 | n
COc1cccc(-c2nc(-c3ccccc3)c(-c3cc([N+](=O)[O-])ccc3C)[nH]2)c1OC | 0.369
CC1CCN(c2nc3ccc(C(=O)NCC(C)c4ccccc4)cc3s2)CC1 (stereo unspecified) | n
CN(Cc1ccccc1)S(=O)(=O)c1ccc(C(=O)Nc2nnc(-c3ccc(F)cc3)o2)cc1 | 0.14
CCCCN(CC)CCNC(=O)c1ccc2c(c1)N=C(CC)c1ccccc1S2 | n
COc1ccccc1CNC(=O)c1cc2oc(C)cc2n1Cc1ccc(Cl)cc1 | n
COc1ccc(-c2cc(C(N)=O)c3ccccc3n2)cc1 | n
CC(=O)Nc1ccc(Nc2nc(-c3c(C)nc4ncccn34)cs2)cc1 | n
COc1ccc(C(=O)N(Cc2nc(-c3ccc(Cl)cc3)no2)C(C)C)cc1 | n
COc1cc(-c2nc(-c3ccccc3)c(-c3ccccc3)[nH]2)ccc1O | n
CCCn1c(C2CC(=O)N(c3cc(C)cc(C)c3)C2)nc2ccccc21 (stereo unspecified) | n
O=C(O)CCNS(=O)(=O)c1cccc2cccnc12 | n
CCOC(=O)c1cnc2cc(-c3ccc(Cl)cc3)nn2c1C | n
Cn1cc(C(=O)Nc2ccc(F)cc2F)c2ccccc2c1=O | n
Cc1ccc(-c2nc(C(=O)N3CC(C)CC(C)C3)c(C)o2)cc1 (stereo unspecified) | n
SMILES | CBX7 inh
Cc1ccc(C(c2ccccc2)N2CCN(CCCc3c[nH]c4ccccc34)CC2)cc1 (stereo unspecified) | 0.488
COc1ccc(C(=O)c2oc3ccccc3c2NC(=O)c2ccccc2)cc1 | n
Cc1nc(Nc2ccc(Oc3ccccc3)cc2)c2c3c(sc2n1)CCCC3 | n
CN(C)CCNC(=O)c1cc(-c2ccncc2)nc2ccccc12 | n
COc1ccccc1Nc1nc(-c2sc(N)nc2C)cs1 | 0.372
Cc1c(-c2ccccc2)nc2sc3c(c2c1N)CCCCC3 | n
COc1ccccc1CNc1nc(-c2ccccc2F)nc2ccccc12 | 0.32
Fc1cccc(Cl)c1-c1noc(-c2cc(-c3ccncc3)nc3ccccc23)n1 | n
Cc1ccc(S(=O)(=O)c2nc(C)oc2NCc2ccccc2)cc1 | n
Cc1ccc(NC2c3ccccc3C(=O)N2Cc2ccccc2Cl)cc1 (stereo unspecified) | n
CCc1ccc(CNC(=O)CCc2cn(Cc3ccccc3)c3ccccc23)cc1 | n
CCOc1ccccc1NC(=O)Cn1cnc2sc(C)c(C)c2c1=O | n
Cc1ccc(Nc2c(-c3cccnc3)nc3ccc(C)cn23)cc1 | n
COc1ccc(OC)c(Nc2nc(-c3ccc(C)cc3)cs2)c1 | n
Cc1ccc2nc(-c3ccccn3)c(Nc3ccc4c(c3)OCCO4)n2c1 | 0.00102
O=C(Cn1ccc2ccccc2c1=O)NCCC(=O)Nc1ccc(F)c(Cl)c1 | n
CCc1ccc(-c2csc(Nc3ccc(S(=O)(=O)Nc4cc(OC)nc(OC)n4)cc3)n2)cc1 | n
CCc1ccc(Nc2cc(C(=O)NCCN3CCCC3)c3ccccc3n2)cc1 | n
O=C(CCn1c(=O)[nH]c2ccsc2c1=O)NCc1cccnc1 | n
COc1ccc(-c2nc3ncccn3c2Nc2ccc(C)cc2)cc1 | n
CCOc1ccc(NC2c3ccccc3C(=O)N2Cc2ccccc2Cl)cc1 (stereo unspecified) | n
Cc1cccc(NC(=O)Cn2cc(S(=O)(=O)c3ccccc3)c(=O)c3cc(F)ccc32)c1 | n
C=CCc1ccccc1OCC(O)CN1CCN(c2ccccc2)CC1 (stereo unspecified) | n

Source: PubChem BioAssay (Bradner/Qi Labs at DFCI)
